This is an account of results in ChEMBL document CHEMBL4513146, “CO-ADD screening of Karazin Kharkiv National University (Ukraine) compounds”.

SMILES strings stand for the structures. Measured potencies and affinities stand elsewhere.

For orientation: Inhibition means the change of the read-out against control, counted positive when it falls.

In the assay the test system is Klebsiella pneumoniae. The following applies: Concentration 32 ug.mL-1;; ASSAY_TEST Inhibition of Bacterial Growth; detection method Absorption (OD600); MEDIA CAMHB; plate type 384well; NBS; CORNING #3640; time 18 hr.
`COc1ccc(C)cc1NC(=O)Cn1nc2ccc(SC(C)(C)C)nn2c1=O`: the Inhibition was determined as 5.72%. In the case of `O=S(=O)(c1ccc2nncn2c1)N(Cc1cccc(Cl)c1)c1ccc2c(c1)OCO2` it was 8.88%.

For `COc1cccc(-n2ccn3c(SCC(=O)c4ccc(C)cc4C)nnc3c2=O)c1`, the Inhibition is 16.45%.

For the molecule `Cc1cccc(Oc2nccn3c(=O)n(CC(=O)N4CCN(c5ccccc5F)CC4)nc23)c1C`, the Inhibition was -1.33%.

Turning to `CCCc1ccc(S(=O)(=O)Nc2ccc3nncn3n2)cc1`, the Inhibition stood at 8.2%. In the case of `CSc1ccc(-c2noc(Cn3nc4ccc(-c5ccccc5)nn4c3=O)n2)cc1` it was -3.08%; in that of `Cc1ccc(Cn2c(=O)c3ccc(C(=O)NC4CCCC4)cc3n3c(=O)n(CC#N)nc23)cc1`, 8.48%. Consider `CC(C)CCn1c(=O)c2sccc2n2c(=O)n(Cc3ccccc3Cl)nc12`, for which the Inhibition was 16.14%. Regarding `CCOc1ccc(C(=O)CSc2nnc3c(=O)n(-c4cccc(OC)c4)ccn23)cc1`, the Inhibition was found to be 2.62%.

On to `Cc1cccc(C)c1NC(=O)Cn1nc2c(N3CCSCC3)nc3ccccc3n2c1=O`, for which the Inhibition is given as 7.3%.

Take `O=C(Cn1nc2c(SC3CCCCC3)nccn2c1=O)Nc1ccc(Cl)cc1F`: the Inhibition is 10.76%. In the case of `O=c1c2nn(Cc3c(F)cccc3Cl)c(=O)n2ccn1-c1ccccc1`, the Inhibition amounted to 15.43%. Regarding `Cc1nnc2ccc(S(=O)(=O)N(Cc3ccccc3F)c3cccc(F)c3)cn12`, the Inhibition is 4.31%. For the molecule `COc1ccc(CN(c2ccc(C(C)C)cc2)S(=O)(=O)c2cccn3cnnc23)cc1`, the Inhibition was found to be 7.8%. Consider `Cc1cc(C)c(NC(=O)Cn2nc3c(Sc4ccccc4)nccn3c2=O)c(C)c1`, for which the Inhibition is -3.36%. With `Cc1cccc(N(Cc2ccc(F)cc2)S(=O)(=O)c2cccn3c(C)nnc23)c1`, the Inhibition is 7.81%. As for `CCc1nnc2c(S(=O)(=O)N(Cc3cccc(C)c3)c3ccc(Cl)cc3)cccn12`, the Inhibition is 3.49%. `Cc1cc(C)c(C(=O)CSc2nnc3c(=O)n(-c4ccc(F)c(F)c4)ccn23)cc1C`: the Inhibition amounted to 9.61%. Regarding `CCc1nnc2c(S(=O)(=O)N(Cc3ccccc3F)c3ccc(F)cc3)cccn12`, the Inhibition amounted to 2.68%. As for `COc1ccccc1Cn1c(=O)c2sccc2n2c(=O)n(Cc3c(F)cccc3Cl)nc12`, the figure is 8.3%. As to `COc1cccc(-n2ccn3c(SCC(=O)c4ccc(C)cc4)nnc3c2=O)c1`, the Inhibition is recorded as 10.94%. Turning to `COc1ccc(NC(=O)Cn2nc3ccc(Sc4ccccc4)nn3c2=O)cc1`, the Inhibition is reported as 3.54%. Take `COc1ccccc1-n1ccn2c(SCC(=O)Nc3ccc(C)cc3Cl)nnc2c1=O`: the Inhibition is 5.82%.

Turning to `Cc1cccc(NC(=O)Cn2c(=O)c3nnc(C(C)C)n3c3ccccc32)c1`, the Inhibition was determined as 2.46%.

With `O=C(Cn1nc2c(N3CCOCC3)nc3ccccc3n2c1=O)NCc1ccccc1Cl`, the Inhibition is reported as -0.61%.

For the molecule `CCc1ccccc1Sc1nccn2c(=O)n(CC(=O)Nc3cccc(Br)c3)nc12`, the Inhibition came to 8.38%. Turning to `CCCCn1c(=O)c2sccc2n2c(=O)n(CC(=O)c3ccc(OC)cc3)nc12`, the Inhibition is on record as 1.02%. `COCCCNC(=O)CSc1nnc2c(=O)n(Cc3ccccc3F)ccn12`: the Inhibition was found to be 15.39%. As to `O=C(Cn1nc2c(Oc3ccccc3)nccn2c1=O)Nc1ccc(F)cc1Cl`, the Inhibition was 3.51%. In the case of `C=Cc1ccc(CN(c2ccc(C(C)C)cc2)S(=O)(=O)c2cccn3c(C)nnc23)cc1`, the Inhibition turned out to be 4.48%. For `COc1cccc(-n2ccn3c(SCC(=O)c4cc(C)ccc4C)nnc3c2=O)c1`, the Inhibition is on record as 13.22%. Take `CCOc1ccc(C(=O)CSc2nnc3c(=O)n(-c4ccc(C)c(C)c4)ccn23)cc1`: the Inhibition was 1.39%. On to `O=C(Cn1nc2ccc(SCc3ccc(Cl)cc3)nn2c1=O)Nc1cccc(F)c1`, for which the Inhibition is recorded as -5.89%. In the case of `O=c1c2nn(Cc3cccc(F)c3)c(=O)n2ccn1-c1ccccc1` it was 3.5%; in that of `Cc1ccc(-n2ccn3c(SCC(=O)c4c[nH]c5ccccc45)nnc3c2=O)cc1C`, 9.4%. For `CC(C)CCn1c(=O)c2ccc(C(=O)NC3CCCCC3)cc2n2c(=O)n(CC#N)nc12`, the Inhibition is 4.36%. With `Cc1nnc2c(SCC(=O)N3CCN(c4ccc(F)cc4)CC3)nc3ccccc3n12`, the Inhibition amounted to 12.85%. As to `O=c1n(Cc2cccc(Cl)c2)nc2ccc(-c3ccccc3)nn12`, the Inhibition worked out at 19.54%. As to `CCc1cccc(C)c1NC(=O)Cn1nc2ccc(SCc3ccc(Cl)cc3)nn2c1=O`, the Inhibition is recorded as 2.49%.
